This experiment has as its system LXRa homodimer (NR concentration 270 nM). Put plainly: PBM binding z-score (relative to random genomic background probes); higher = stronger binding; sequences stand for … in GC…GCGATTGACAGCGTAGAATGAAGG
The gist of the method: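 Custom Agilent 4×180K protein-binding microarrays carried double-stranded probes, each with a 34-nt variable region. These regions held direct-repeat seeds, single-nucleotide variants, half-site ablations and random human genomic background sequences. Ligand-free nuclear receptor dimers were incubated on the arrays for 1 h, antibodies against each partner (one per run) detected binding, and scanned fluorescence was regression-normalized. Binding z-scores take the random background probes as reference.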
Take CCAGACAGGAGAGAAGGTAACTCAGCCTCGATTA: the PBM binding z-score is -0.0445. As for CGTCAAAGTTCAAGGTAACGTACCAGAAAGCAGC, the PBM binding z-score came out at 3.17.

TCTAGTTGGTCACGGAAGTCACACACGACGGGTA: the PBM binding z-score turned out to be 0.27. The same measure for ATATGTAGGTTATCGGTTCATTCAGTTTGCGCAT: 1.33; for CCTAGCAGGCCAATGTGGGTCACTCAAGGCTTGA: -0.413; for TCATATAGGTAATACAGGTGAAAGTTGGCATCTA: 0.587. The same measure for GCTAGCATGCCATTTGGGTCACTCAATGACGGGC: -0.46; for CGTCAAAGTTCAAGGTAACGTTACAGAAAGCAGC: 3.04; for CCTTACGGGTCAAGGTTATAGCACGGGTGGTACG: 0.318. The same measure for CGAACTAGGGCATCCAGGACAGTGAATACATTGA: -0.3. In turn, TTATCAAGGTGAAGGTCGTTGATCCCTCTGTAGA had a PBM binding z-score of 0.076. The same measure for CCAGACAGGTGAAATGTAACTCAGTCTGGTACGC: -0.367. The same measure for GATTCAGGGTCAAGGCCAGAGTACGCGTATTGAT: 0.175; for CGTCCAAGGTCAATGCTAGGTAAGTGAAAGCATT: 0.161; for CTCGAAAGGTCGTGCTCAGGTGACTATACCAAAC: 0.561. In turn, GCTGCTAGGTCCGGTTGGTCAGCTAACGGGTACG had a PBM binding z-score of -0.707. The same measure for TTACCAAGGTGAGCTGAGGTCGTTGACCCAACTC: -0.484. For TCTATTAGTTGACGGGCAACCGACGAGTCCGTTT the value was 0.073.

In the case of TTACCAAGGTGAACGTCGTTGATCCCTCTGTAGA, the PBM binding z-score was -0.455. For GCTATTAGTCGAAAGGGCAACCGAATGATTCTCG the value was 0.214. CCTAGCAGGCTAGGGTCACTCAAGCATTTCGCTT returned a PBM binding z-score of -0.638. The same measure for CGTCCAAGGTCAAAAGTCAGTGAAGAGATGACGG: 0.641.

Source of the values: the supplement of paper PMC6555819.
